The values below come from PubChem BioAssay AID489025 (Southern Research Specialized Biocontainment Screening …, 2010).

The campaign covered roughly 2,300 compounds. About 790 (34%) were called active. No rule for the calls is given here. The list shows a part of the results. Entries with a potency or affinity are not part of this list.

The nature of the assay: THP-1 cell cytotoxicity, dose response, cytotoxicity control for non-replicating M. tuberculosis project (AID 489025). The following applies: THP-1 cell viability; series mostly up to 40 µM; viability: at the top concentration.
`O=C(CCNc1ccc(Cl)cc1)c1cccs1`: the “viability” value was 102% (inactive).

As for `Cc1occc1-c1nnc(-c2cc([N+](=O)[O-])cc([N+](=O)[O-])c2)o1`, the “viability” value was 97.4% (inactive).

Turning to `Cc1cc(NC(=O)c2cc([N+](=O)[O-])cc([N+](=O)[O-])c2)no1`, the “viability” value was 111% (inactive).

As for `CCOC(=O)c1ccc(N=C(CC)c2c(O)n(C)c(=O)n(C)c2=O)cc1`, the “viability” value was 86.7% (inactive).

For the molecule `O=C1OC(/C(=C\Nc2cc(Cl)ccc2O)[N+](=O)[O-])c2ccccc21` (stereo not drawn), the “viability” value was 81.6% (inactive).

As to `COc1cccc2cc(-c3nc4ccccc4o3)c(=O)oc12`, the “viability” value was 97.5% (inactive).

For the molecule `CS(=O)(=O)Cc1nc2ccccc2oc1=O`, the “viability” value is 100% (inactive).

As to `O=C(OCC(=O)N1CCCC1)c1cc(Br)ccc1Cl`, the “viability” value is 121% (inactive).

Take `CC12CC3CC(C)(C1)CC(C(=O)N1CCCC1)(C3)C2`: the “viability” value was 84.4% (inactive).

Consider `CCOC(=O)COc1ccc2c(c1)c(C(C)=O)c(C)n2Cc1ccccc1`, for which the “viability” value was 90% (inactive).

Regarding `OC(COc1ccc2ccccc2c1Br)Cn1ccnc1` (stereo not drawn), the “viability” value is 74.6% (inactive).

For the molecule `O=C(COc1ccccc1)NCCSCc1ccc(Cl)cc1`, the “viability” value was 90.7% (inactive).

With `CCOc1ccc(Cn2c(=O)oc3ccccc32)cc1`, the “viability” value is 113% (inactive).

`OC(COc1ccccc1Cl)CN1CCN(CC(O)COc2ccccc2Cl)CC1` (stereo not drawn): the “viability” value was 87.5% (inactive).

Turning to `O=C(OCC#CCSc1nnc(-c2ccncc2)o1)c1cccs1`, the “viability” value is 113% (inactive).

Take `COc1ccc(COc2cccc(C=O)c2)cc1`: the “viability” value was 80.7% (inactive).

As for `CCOC(=O)Cc1csc(NC(=O)COc2ccc3c(c2)CCC3)n1`, the “viability” value is 92.2% (inactive).

Turning to `CCCCn1c(=O)c(C(=O)Nc2nnc(C(C)C)s2)c(O)c2ccccc21`, the “viability” value was 73.7% (inactive).

Regarding `CCCNC(=O)N1CCC(c2ccc3c(c2)OCO3)CC1`, the “viability” value was 89.1% (inactive).

`CCOC(=O)C1CCCc2c1[nH]c1c(C(N)=O)cccc21` (stereo not drawn): the “viability” value is 96.1% (inactive).

In the case of `O=C(OCC#CCSc1nc2ccccc2o1)c1ccco1`, the “viability” value was 98.9% (inactive).

On to `O=C(COC(=O)c1cc(Cl)ccc1O)c1ccc2c(c1)OCO2`, for which the “viability” value was 121% (inactive).

For `C/C(=N\O)c1cc(Cl)ccc1O`, the “viability” value is 87.7% (inactive).

In the case of `CCOC(=O)COc1ccc2c(=O)cc(-c3ccccc3)oc2c1`, the “viability” value was 110% (inactive).

For the molecule `CN(C)c1ccc(/C=C2\N=C(C(C)(C)C)OC2=O)cc1`, the “viability” value was 120% (inactive).

On to `O=c1c2c([N+](=O)[O-])cc([N+](=O)[O-])cc2nc2ccccn12`, for which the “viability” value is 99.5% (inactive).

With `O=C(OCc1cccc([N+](=O)[O-])c1)c1ccc2ccccc2n1`, the “viability” value is 106% (inactive).

For the molecule `CSc1ccc(CNc2ncc(-c3cccc([N+](=O)[O-])c3)n2C)cc1`, the “viability” value was 81.1% (inactive).

`N[C@@H](Cc1ccccc1)c1nnc(SC/C=C/c2ccccc2)o1`: the “viability” value was 112% (inactive).

With `CCOc1ccc(-c2nnc(NC(=O)CCCOc3cccc(C)c3)o2)cc1`, the “viability” value is 84.1% (inactive).

On to `CCOc1ccc(C(=O)Nc2nnc(C3=COCCO3)o2)cc1`, for which the “viability” value was 92.9% (inactive).

On to `O=C(Nc1nnc(-c2ccc3c(c2)CCCC3)o1)c1c(F)cccc1F`, for which the “viability” value is 102% (inactive).

For `Cc1cccc(C(=O)Nc2nnc(-c3cccnc3)o2)c1`, the “viability” value is 92.7% (inactive).

With `O=C(COc1ccccc1)Nc1nnc(-c2ccc3c(c2)CCCC3)o1`, the “viability” value is 93.5% (inactive).

Regarding `CCOc1ccccc1C(=O)OCC(=O)Nc1nnc(-c2ccccc2)o1`, the “viability” value was 114% (inactive).

Turning to `COc1ccc(C(=O)COC(=O)c2ccccc2O)c(OC)c1`, the “viability” value is 89.7% (inactive).

Regarding `O=Cc1ccc(OC2OCCOC2Oc2ccc(C=O)cc2)cc1` (stereo not drawn), the “viability” value is 120% (inactive).

With `O=C(CCN1CCN(C/C=C/c2ccccc2)CC1)Nc1ccc(Cl)cc1`, the “viability” value was 76% (inactive).

In the case of `COc1ccccc1C(=O)OCC(=O)Nc1ccc(Cl)cn1`, the “viability” value was 93.5% (inactive).

Regarding `C=CCOC(=O)c1ccc(-n2cnc(C)n2)nc1`, the “viability” value is 91.4% (inactive).

On to `NC(=O)CN1CCN(C2CC(=O)N(CCc3ccccc3)C2=O)CC1` (stereo not drawn), for which the “viability” value is 109% (inactive).

Regarding `O=C(Nc1nnc(-c2ccc(Cl)cc2)o1)C1=COCCO1`, the “viability” value is 85.3% (inactive).

Regarding `COc1cccc(C(=O)OCC(=O)Nc2nnc(-c3ccccc3)o2)c1`, the “viability” value is 79.2% (inactive).

On to `Cc1ccc(C(=O)Nc2nnc(-c3ccncc3)o2)cc1`, for which the “viability” value was 83.7% (inactive).

Regarding `O=C(COc1ccccc1)Nc1nnc(-c2ccc(Cl)cc2)o1`, the “viability” value is 93.5% (inactive).

Turning to `O=C(Nc1nnc(-c2ccc(Cl)cc2)o1)c1cccc(N2C(=O)CCC2=O)c1`, the “viability” value was 108% (inactive).

Take `O=C(COC(=O)CC12CC3CC(CC(C3)C1)C2)Nc1cccnc1Cl`: the “viability” value was 112% (inactive).

`CCc1ccc(N=CC2=C(O)CC(c3ccco3)CC2=O)cc1` (stereo not drawn): the “viability” value is 107% (inactive).

As to `C(=C\c1ccccc1)/CSc1nc2ncccc2[nH]1`, the “viability” value is 80.8% (inactive).

With `CCC(=O)c1ccc(OCc2ccc(C(=O)OC)cc2)cc1`, the “viability” value is 86.5% (inactive).

On to `CCOC(=O)C1CCN(Cc2ccc(-c3ccccc3)cc2)CC1`, for which the “viability” value is 124% (inactive).

Take `CCOC(=O)c1ccc(COC(=O)c2ccc(-c3nnc(-c4ccccc4)o3)cc2)o1`: the “viability” value is 77.6% (inactive).

Take `CCOC(=O)C1CCCN(Cc2ccc(OCc3ccccc3)cc2)C1` (stereo not drawn): the “viability” value is 91.6% (inactive).

Take `COc1ccccc1N=Cc1nc(-c2ccccc2)oc1OC(C)=O`: the “viability” value was 101% (inactive).

In the case of `Brc1ccc(OCCCCN2CCCCC2)cc1`, the “viability” value is 95.6% (inactive).

For the molecule `CN(CCOCCOc1ccc(F)cc1)Cc1ccccc1`, the “viability” value was 92.2% (inactive).

For `Cc1ccc(NC(=O)ON=C2CCCC2)cc1`, the “viability” value is 83.5% (inactive).

With `Cc1ccc(NC(=O)COc2ccccc2)cc1Cl`, the “viability” value is 104% (inactive).

Turning to `O=C(COc1ccc(Cl)cc1)Nc1ccc2[nH]ncc2c1`, the “viability” value was 86.3% (inactive).

In the case of `CCOc1ccccc1OC(=O)c1cc2ccccc2oc1=O`, the “viability” value was 97.5% (inactive).

As for `Cc1cccc(OCCCCc2c(C)n[nH]c2C)c1`, the “viability” value is 70.5% (inactive).

Consider `Cc1ccc(C(=O)NCCOc2cccc(C)c2)cc1`, for which the “viability” value is 82.8% (inactive).

Turning to `CCCCOC(=O)c1ccc(OC(=O)c2cccnc2)cc1`, the “viability” value is 86.3% (inactive).

On to `COc1ccc(OC(=O)c2cc3cc(Cl)ccc3oc2=O)cc1`, for which the “viability” value is 111% (inactive).

With `COc1ccc(Cl)cc1N=Cc1c(O)c2ccccc2oc1=O`, the “viability” value was 103% (inactive).

`Cc1ccc(NC(=O)CO/N=C/c2ccc(N(C)C)cc2)cc1`: the “viability” value is 86.2% (inactive).

Regarding `COc1ccc(CC(=O)OCC(=O)Nc2ccc(Br)cc2)cc1`, the “viability” value was 106% (inactive).

Consider `O=C(Nc1nnc(-c2ccc(Br)cc2)o1)C1=COCCO1`, for which the “viability” value was 102% (inactive).

`Cc1ccccc1C(=O)Nc1nnc(-c2ccco2)o1`: the “viability” value is 76.2% (inactive).

Turning to `O=C(COC(=O)c1ccc([N+](=O)[O-])s1)Nc1ccc(Cl)cn1`, the “viability” value was 81.6% (inactive).

In the case of `Cc1cccc(NC(=O)COc2ccc(Br)cc2)n1`, the “viability” value is 107% (inactive).

As to `O=C(Nc1nnc(-c2ccco2)o1)c1cccc2ccccc12`, the “viability” value was 75% (inactive).

As for `Cc1ccc(CCC(=O)Nc2ccccc2F)s1`, the “viability” value was 89.1% (inactive).

Take `O=C(Nc1ccccc1F)c1ccc(Br)o1`: the “viability” value was 97.4% (inactive).

Regarding `O=C(Nc1nnc(-c2ccc(Br)cc2)o1)c1ccco1`, the “viability” value is 96.8% (inactive).

Regarding `Fc1ccc(COc2ccc(-c3nnco3)cc2)cc1`, the “viability” value was 100% (inactive).

Consider `Cc1ccc(C(=O)OCC(=O)N2CCCCCC2)c(O)c1`, for which the “viability” value is 118% (inactive).

For the molecule `COc1ccc(-c2nc3ccc(C)cc3c(=O)o2)cc1OC`, the “viability” value was 89.8% (inactive).

What is called viability is a read-out of living cells in per cent, often relative to untreated cells.
